Several values for one entry are separate records, joined by “and”; a condition that tells them apart may be missing. Identical values can stand only once. The list shows a part of the results. A number with no mark means an inactive call. The rule behind the calls is not given here.
System: Botulinum neurotoxin type F light chain protease (Clostridium botulinum)
Assay: BoNT/F light chain protease inhibitors, confirmation, biochemical, flow cytometry, cherry pick 1 (AID 602140)
Details: multiplex microsphere protease cleavage assay, at 10 µM, active compounds read high

SMILES: CN1CCN(c2ccc(NC(=O)c3ccccc3)cc2)CC1
- inhibition: 1.4%

SMILES: CC1CCN(C(=O)c2ccc(S(=O)(=O)Cc3cc(F)ccc3F)c([N+](=O)[O-])c2)CC1
- inhibition: 1.2%

SMILES: Cc1cc(S(=O)(=O)NC2CCCC2)ccc1-n1cnnn1
- inhibition: 3.7%

SMILES: CCCSc1nc2sc3c(c2c(=O)n1-c1ccc(OC)cc1)CCN(C)C3
- inhibition: 5.3%

SMILES: COC(=O)CN(c1nc(C)c(Cl)c(OC)n1)S(=O)(=O)c1ccc(C)cc1
- inhibition: -0.3%

SMILES: Cc1onc(-c2ccccc2Cl)c1C(=O)NCCn1ccc2ccccc21
- inhibition: -5.2%

SMILES: O=C(Nc1nnc(CCc2ccccc2)s1)C1CCCO1 (configuration not stated)
- inhibition: -7%

SMILES: COc1cc(C(=O)NCc2ccc3c(c2)cc(C)n3C)cc(OC)c1OC
- inhibition: -4.7%

SMILES: Nc1ccccc1Sc1cc(Cl)nnc1Cl
- inhibition: -1.4%

SMILES: COc1cc2cc(CN(CCN3CCCC3)C(=O)Nc3ccccc3Cl)c(=O)[nH]c2cc1OC
- inhibition: 0.8%

SMILES: Cc1ccccc1NC(=O)c1cc(S(=O)(=O)Nc2cccc(C(=O)O)c2)ccc1Cl
- inhibition: -1.9%

SMILES: CC1CCc2c(sc3nc4n(c(=O)c23)CCS4)C1 (configuration not stated)
- inhibition: -5.8%

SMILES: Cc1cccc2cc3c(N)c(C(=O)N4CCCc5ccccc54)sc3nc12
- inhibition: 0.3%

SMILES: O=C(CN1CCCCCC1)Nc1c(Cl)cc(Cl)cc1Cl
- inhibition: -7.6%

SMILES: COc1ccc(C2CC(c3cccs3)=NN2c2nc(C)c(C(C)=O)s2)cc1OC (configuration not stated)
- inhibition: -1.7% and 7.1%

SMILES: COc1ccccc1-n1c(-c2cc(-c3ccco3)[nH]n2)n[nH]c1=S
- inhibition: 4%

SMILES: O=C(O)c1cc(S(=O)(=O)NC2CCCc3ccccc32)ccc1O (configuration not stated)
- inhibition: -1.4%

SMILES: Cc1c(NC(=O)c2cccnc2)c(=O)n(-c2ccccc2)n1C
- inhibition: 2.7%

SMILES: CCOCCn1c(-c2ccccc2)nc2ccccc21
- inhibition: -2.2%

SMILES: O=S(=O)(NC1CCCCC1N1CCC(O)CC1)c1ccc(Cl)cc1 (configuration not stated)
- inhibition: 2.2%

SMILES: COc1ccc(NS(=O)(=O)c2cc(C(=O)Nc3ccccc3C(=O)O)ccc2C)cc1
- inhibition: -0.5%

SMILES: Cc1ccc(-c2nc(-c3cccnc3)sc2CC(=O)Nc2ccc(C)c(Cl)c2)cc1
- inhibition: -18.6%
